These results are taken from PubChem BioAssay.

Unmarked numbers belong to inactive results. How the calls were made is not given here.

The nature of one test: blockers of DNA damage checkpoint Chk1 activation – imaging, HeLa, hydroxyurea, phospho-Chk1 antibody, percent positive cells, primary screen (AID 1186). Conditions: hydroxyurea-induced phospho-Chk1 immunofluorescence imaging, higher = more signal.
On to `CC(C)NC(=O)[C@@H]1c2ccccc2C(=O)N(CC23CC4CC(CC(C4)C2)C3)[C@H]1c1ccc(CO)cc1`, for which the z-score was -0.111.

`O=C1O[C@@H](c2ccccc2)[C@@H](c2ccccc2)N2[C@@H](c3ccccc3OCCO)[C@]3(C(=O)Nc4ccc(C#CCCO)cc43)[C@@H](C(=O)O)[C@H]12`: the z-score is 0.722.

Regarding `CN(C)CCCNC(=O)[C@@H]1c2ccccc2C(=O)N(Cc2cc(F)cc(C(F)(F)F)c2)[C@H]1c1ccc(CO)cc1`, the z-score was 0.241.

For the compound `CCCNC(=O)[C@@H]1c2ccccc2C(=O)N(c2ccc(C)cn2)[C@H]1c1ccc(CO)cc1`, the z-score is 0.929.

For `COC(=O)[C@H]1COC(c2ccc(OCCCO)cc2)=N1`, the z-score is 0.101.

With `CO[C@H]1O[C@H](CO)[C@@H](OC(=O)Nc2ccc3c(c2)OCO3)[C@H](OC(=O)Nc2ccccc2-c2ccccc2)[C@@H]1OC(=O)Nc1ccccc1-c1ccccc1`, the z-score is -0.313.

For `COCCCNC(=O)[C@@]1(C)c2ccccc2C(=O)N(Cc2ccc(OC(F)(F)F)cc2)[C@H]1c1ccc(CO)cc1`, the z-score is -0.143.

In the case of `COCCCNC(=O)[C@@]1(CCS(=O)(=O)c2ccccc2)N=C(c2ccc(OCCCO)cc2)O[C@H]1c1ccccc1`, the z-score is -0.213.

Consider `C/C=C\[C@@H](NCc1ccccc1Br)[C@@H](O)Cc1ccccc1`, for which the z-score is 0.0731.

With `CN1C(=O)[C@@]2(CCC(=O)OC(C)(C)C)N=C(c3ccc(OCCCO)cc3)O[C@H]2c2ccccc21`, the z-score was -0.414.

Turning to `O=C(CS)NCCCCCNC(=O)[C@@H]1C[C@@H]2C(=O)N[C@@H](Cc3ccccc3)C(=O)N2[C@@H]1c1ccc(O)cc1`, the z-score was 0.83.

For `C#C[C@@H](CC)O[Si](C#Cc1ccc(Oc2ccccc2)cc1)(C(C)C)C(C)C`, the z-score was 0.169.

As to `COC(=O)[C@]1(CO)N=C(c2ccc(OCCCO)cc2)O[C@@H]1c1ccccc1N=[N+]=[N-]`, the z-score was 0.0389.

`COc1ccc([Si](C)(C)[C@@H]2[C@@H](CC(=O)N3CCC[C@H]3CO)O[C@]3(C(=O)N(Cc4cccc(N5CCC5=O)c4)c4ccccc43)[C@H]2C)cc1`: the z-score is -0.532.

Take `COC(=O)[C@@]1(Cc2ccc(OC)cc2)[C@H]2c3cc(C(=O)N4CCCC4)n(Cc4cc(F)c(F)c(F)c4)c3C[C@H]2CN1C(=O)c1ccccc1`: the z-score was -0.345.

For the compound `C=C(CCCC)C(=O)CC[C@@H](OC(C)=O)c1cccc(OCCO)c1`, the z-score was 0.163.

Consider `COc1ccc([Si](C)(C)[C@@H]2[C@@H](CCO)O[C@]3(C(=O)N(Cc4ccc(NC(C)=O)cc4)c4ccccc43)[C@H]2C)cc1`, for which the z-score is -0.861.

Regarding `CN(C)c1ccc(C(O)C2C=CC3C(=O)N(c4ccccc4)C(=O)C3N2Nc2ccccc2F)cc1` (stereo unspecified), the z-score is -0.0191.

Turning to `CC(C)(C)OC(=O)CC[C@]1(C(=O)NCc2ccccc2)N=C(c2ccc(OCCCO)cc2)O[C@H]1c1ccccc1`, the z-score was -0.179.

For `CC(C)[Si]1(C(C)C)O[C@@H](c2ccccc2)c2cc(C3CC3)nc(-c3ccccc3)c21`, the z-score is -0.652.

On to `CC(C)NC(=O)[C@@]1(c2ccc([N+](=O)[O-])cc2)CC(=O)N(CC23CC4CC(CC(C4)C2)C3)[C@@H]1c1ccc(CO)cc1I`, for which the z-score is -0.122.

For `COCC1=C2[C@@H](CCc3ccccc3)OB(O)C[C@@H]2n2c(=O)n(-c3ccccc3)c(=O)n2C1`, the z-score was 0.0264.

In the case of `O=C1O[C@@H](c2ccccc2)[C@@H](c2ccccc2)N2[C@@H](c3ccc(O)cc3)[C@]3(C(=O)Nc4ccccc43)[C@@H](C(=O)O)[C@H]12`, the z-score is 0.482.

In the case of `O=C1c2ccccc2[C@@]2(Cc3ccccc3N(C3CC3)C2=O)[C@H](c2ccc(CO)cc2)N1Cc1ccccc1C(F)(F)F`, the z-score is 0.0523.

On to `CC(C)(C)OC(=O)CC[C@]1(C(N)=O)COC(c2ccc(OCCCO)cc2)=N1`, for which the z-score is 0.764.

Another test is described as follows: blockers of DNA damage checkpoint Chk1 activation – imaging, HeLa, hydroxyurea, phospho-Chk1 nuclear intensity, primary screen (AID 1187). Further: test concentration not given here. Conditions: hydroxyurea-induced phospho-Chk1 immunofluorescence imaging, higher = more signal.
Turning to `COC(=O)C1(C)C=C2C(=C(c3ccccc3)C(=O)C2C)CN1` (stereo unspecified), the z-score was 0.84.

On to `C=CCC(OC(C)=O)[C@@H]1[C@@H](N(Cc2cc3ccccc3o2)C(=O)Cc2ccc(F)cc2)c2cc(OCCCO)ccc2N1C(=O)Cc1ccc(OC)cc1` (stereo partly specified), for which the z-score was 0.0687.

Consider `COc1ccccc1CN1C(=O)c2ccccc2[C@@]2(Cc3ccccc3N(C(C)C)C2=O)[C@@H]1c1ccc(CO)cc1`, for which the z-score was 0.36.

Regarding `N#Cc1ccc(NN2C(C(O)c3cc(C(F)(F)F)cc(C(F)(F)F)c3)C=CC3C(=O)N(c4ccccc4)C(=O)C32)cc1` (stereo unspecified), the z-score was -0.0521.

As for `COc1ccccc1CN1C(=O)c2ccccc2[C@@H](C(=O)NCC(F)(F)F)[C@@H]1c1ccc(CO)cc1`, the z-score was 0.158.

Consider `CN(C)C(=O)[C@@]1(Cc2ccccc2)N=C(c2ccc(OCCCO)cc2)O[C@H]1c1ccccc1CN=[N+]=[N-]`, for which the z-score is 0.492.

On to `CCCCC(=C=CC[C@H](O)c1ccccc1OCCO)C[C@H](O)COCc1ccccc1`, for which the z-score is 0.18.

Regarding `CCCC[C@@H]1C[C@H]1[C@@H](NS(=O)(=O)c1cccc2cccnc12)c1ccc(-c2ccccc2)cc1`, the z-score was 0.189.

Regarding `Cn1cccc1C(O)C1C=CC2C(=O)NC(=O)C2N1Nc1ccccn1` (stereo unspecified), the z-score was -0.431.

Consider `C=C(/C(=C/C[C@H](OC(=O)c1ccncc1)c1ccc(OCCO)cc1)c1cnc2ccccc2c1)C(C)C`, for which the z-score is -0.0461.

For the compound `COC(=O)[C@@]1(Cc2ccc(F)cc2)[C@H]2c3cc(C(=O)N(C)C)n(Cc4ccc(OC)c(OC)c4)c3C[C@H]2CN1C(=O)c1ccccc1`, the z-score is 0.753.

On to `CC(C)NC(=O)[C@@H]1c2ccccc2C(=O)N(CC23CC4CC(CC(C4)C2)C3)[C@H]1c1ccc(CO)cc1`, for which the z-score is -0.0146.

For the compound `O=C1O[C@@H](c2ccccc2)[C@@H](c2ccccc2)N2[C@@H](c3ccccc3OCCO)[C@]3(C(=O)Nc4ccc(C#CCCO)cc43)[C@@H](C(=O)O)[C@H]12`, the z-score is 0.803.

With `CN(C)CCCNC(=O)[C@@H]1c2ccccc2C(=O)N(Cc2cc(F)cc(C(F)(F)F)c2)[C@H]1c1ccc(CO)cc1`, the z-score was -0.0884.

Consider `CCCNC(=O)[C@@H]1c2ccccc2C(=O)N(c2ccc(C)cn2)[C@H]1c1ccc(CO)cc1`, for which the z-score is 0.52.

Turning to `COC(=O)[C@H]1COC(c2ccc(OCCCO)cc2)=N1`, the z-score is -0.388.

In the case of `CO[C@H]1O[C@H](CO)[C@@H](OC(=O)Nc2ccc3c(c2)OCO3)[C@H](OC(=O)Nc2ccccc2-c2ccccc2)[C@@H]1OC(=O)Nc1ccccc1-c1ccccc1`, the z-score is -0.199.

For `COCCCNC(=O)[C@@]1(C)c2ccccc2C(=O)N(Cc2ccc(OC(F)(F)F)cc2)[C@H]1c1ccc(CO)cc1`, the z-score was -0.339.

As for `COCCCNC(=O)[C@@]1(CCS(=O)(=O)c2ccccc2)N=C(c2ccc(OCCCO)cc2)O[C@H]1c1ccccc1`, the z-score was -0.2.

For `C/C=C\[C@@H](NCc1ccccc1Br)[C@@H](O)Cc1ccccc1`, the z-score was 0.35.

`CN1C(=O)[C@@]2(CCC(=O)OC(C)(C)C)N=C(c3ccc(OCCCO)cc3)O[C@H]2c2ccccc21`: the z-score is -0.261.

As for `O=C(CS)NCCCCCNC(=O)[C@@H]1C[C@@H]2C(=O)N[C@@H](Cc3ccccc3)C(=O)N2[C@@H]1c1ccc(O)cc1`, the z-score was 0.886.

Consider `C#C[C@@H](CC)O[Si](C#Cc1ccc(Oc2ccccc2)cc1)(C(C)C)C(C)C`, for which the z-score was -0.0725.

Turning to `COC(=O)[C@]1(CO)N=C(c2ccc(OCCCO)cc2)O[C@@H]1c1ccccc1N=[N+]=[N-]`, the z-score was 0.0674.

On to `COc1ccc([Si](C)(C)[C@@H]2[C@@H](CC(=O)N3CCC[C@H]3CO)O[C@]3(C(=O)N(Cc4cccc(N5CCC5=O)c4)c4ccccc43)[C@H]2C)cc1`, for which the z-score was 0.535.

On to `COC(=O)[C@@]1(Cc2ccc(OC)cc2)[C@H]2c3cc(C(=O)N4CCCC4)n(Cc4cc(F)c(F)c(F)c4)c3C[C@H]2CN1C(=O)c1ccccc1`, for which the z-score is -0.868.

As to `C=C(CCCC)C(=O)CC[C@@H](OC(C)=O)c1cccc(OCCO)c1`, the z-score is 0.0394.

Turning to `COc1ccc([Si](C)(C)[C@@H]2[C@@H](CCO)O[C@]3(C(=O)N(Cc4ccc(NC(C)=O)cc4)c4ccccc43)[C@H]2C)cc1`, the z-score is -0.16.

Take `CN(C)c1ccc(C(O)C2C=CC3C(=O)N(c4ccccc4)C(=O)C3N2Nc2ccccc2F)cc1` (stereo unspecified): the z-score is -0.817.

For `CC(C)(C)OC(=O)CC[C@]1(C(=O)NCc2ccccc2)N=C(c2ccc(OCCCO)cc2)O[C@H]1c1ccccc1`, the z-score was -0.062.

With `CC(C)[Si]1(C(C)C)O[C@@H](c2ccccc2)c2cc(C3CC3)nc(-c3ccccc3)c21`, the z-score is -0.694.

As to `CC(C)NC(=O)[C@@]1(c2ccc([N+](=O)[O-])cc2)CC(=O)N(CC23CC4CC(CC(C4)C2)C3)[C@@H]1c1ccc(CO)cc1I`, the z-score was 1.16.

`COCC1=C2[C@@H](CCc3ccccc3)OB(O)C[C@@H]2n2c(=O)n(-c3ccccc3)c(=O)n2C1`: the z-score is -0.295.

For `O=C1O[C@@H](c2ccccc2)[C@@H](c2ccccc2)N2[C@@H](c3ccc(O)cc3)[C@]3(C(=O)Nc4ccccc43)[C@@H](C(=O)O)[C@H]12`, the z-score was 0.166.

For `O=C1c2ccccc2[C@@]2(Cc3ccccc3N(C3CC3)C2=O)[C@H](c2ccc(CO)cc2)N1Cc1ccccc1C(F)(F)F`, the z-score is 0.145.

Regarding `CC(C)(C)OC(=O)CC[C@]1(C(N)=O)COC(c2ccc(OCCCO)cc2)=N1`, the z-score is 0.572.
